Data published in PubChem BioAssay (Tox21).
Results filed as inconclusive are left out. The source made the active and inactive calls. Unless noted, the call rests on the fitted dose curve.

Legend:
[1] = qHTS assay to identify small molecule antagonists of the estrogen related receptor signaling pathway with the pleiotropic PPARgamma coactivator (PGC) from Tox21 10K library - cell viability counter screen (AID 1224840; active means well fitted cell-killing curve with a large enough effect in the repeat runs, not every such curve was filed as active; further: nearly all actives have a fitted effect of over 40% in size)
Procedure, shortened: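 Multiplexed viability counter screen in the PGC/ERR cell line: cells treated with DMSO-dissolved compounds for 17.5 hours at 37 C, then viability measured as CellTiter-Fluor fluorescence.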

[2] = qHTS assay to identify small molecule antagonists of the estrogen related receptor signaling pathway with the pleiotropic PPARgamma coactivator (PGC) from Tox21 10K library (AID 1224841; call rule not given here; further: actives are mostly falling curves and most rising ones were filed inactive; nearly all actives have a fitted effect of over 50% in size)
Procedure, shortened: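 Steps: plate 2,000 PGC/ERR cells per well; incubate 6 h at 37 C with 5% CO2; transfer compounds from DMSO stocks by pin tool; incubate 18 h at 37 C; add One-Glo; measure luminescence 30 min later.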

[3] = qHTS assay to identify small molecule agonists of the estrogen related receptor signaling pathway with the pleiotropic PPARgamma coactivator (PGC) from Tox21 10K library (AID 1224842; active means well fitted curve in the direction sought with a large enough effect in the repeat runs; an effect the other way counts as inactive or inconclusive; further: nearly all actives have a fitted effect of over 15% in size)
Procedure, shortened: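 PGC/ERR reporter cells (NTP line) were seeded 2,000 per well, rested 6 h at 37 C/5% CO2, then pin-dosed with compounds in DMSO for 18 h at 37 C; luciferase read by One-Glo luminescence after 30 min at room temperature.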

[4] = qHTS assay to identify small molecule agonists of the hypoxia (HIF-1) signaling pathway - cell viability counter screen (AID 1224844); further: nearly all actives have a fitted effect of over 50% in size
Procedure, shortened: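 Cytotoxicity was measured in parallel with the HRE-driven beta-lactamase readout: after 17 hrs of compound exposure at 37C, HRE-bla ME-180 cells received CellTiter-Glo and luminescence was recorded 30 min later.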

[5] = qHTS assay to identify small molecule agonists of the hypoxia (HIF-1) signaling pathway (AID 1224846; active means well fitted activation curve with a large enough effect in the signal ratio in the repeat runs, not every such curve was filed as active; the % refers to the signal ratio)
Procedure, shortened: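 Compounds from the Tox21 10K library, dissolved in DMSO, are tested for induction of a hypoxia response element–controlled beta-lactamase reporter in ME-180 cells. Exposure lasts 17 hrs at 37C after a 5 hr settling period, followed by CCF4-AM FRET substrate.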

[6] = qHTS assay to identify small molecule agonists of H2AX - cell viability counter screen (AID 1224847); further: top concentration of the series differs between compounds; nearly all actives have a fitted effect of over 30% in size
Procedure, shortened: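 For this counter screen, overnight-attached CHO-K1 cells received test compounds (15 concentrations, 0.76% DMSO final); 3 hr later at 37C, CellTiter-Glo reagent was added and luminescence recorded after 30 min at room temperature.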

[7] = qHTS assay to identify small molecule agonists of the estrogen related receptor (ERR) signaling pathway from Tox21 library (AID 1224849); conditions: ERR reporter cell line, ONE-Glo luciferase, 18 h; at 92.4 µM (top of the series) unless noted; further: nearly all actives have a fitted effect of over 15% in size
Procedure, shortened: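 Cells carrying the ERR reporter were plated and allowed to settle for 6 h, exposed to library compounds for 18 h at 37 C, then lysed with ONE-Glo and luminescence measured.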

[8] = qHTS assay to identify small molecule agonists of H2AX (AID 1224845; active means well fitted activation curve with a large enough effect in the signal ratio in the repeat runs, not every such curve was filed as active; the % refers to the signal ratio)
Procedure, shortened: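 Wild-type CHO-K1 cells plated overnight, then exposed 3 hr at 37C to compounds at 15 concentrations (0.76% DMSO). Lysed, then HTRF anti-pH2AX(S139)-cryptate/anti-H2AX-d2 detection after 24 hr at room temperature; emissions 665 and 620 nm.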

[9] = qHTS assay to identify small molecule antagonists of the estrogen related receptor (ERR) signaling pathway from Tox21 library (AID 1224848; active means well fitted curve in the direction sought with a large enough effect in the repeat runs; an effect the other way counts as inactive or inconclusive; further: nearly all actives have a fitted effect of over 50% in size)
Procedure, shortened: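 Tox21 10K compounds in DMSO tested for ERR pathway antagonism in NTP's ERR cell line; 18 h, 37 C exposure; ONE-Glo luminescence.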

[10] = molecular target: Thyrotropin receptor (Homo sapiens) (UniProt P16473); test: qHTS assay to identify small molecule agonists of the thyroid stimulating hormone receptor (TSHR) signaling pathway (AID 1224843); further: nearly all actives have a fitted effect of over 45% in size; further: potency means the concentration at half of the fitted maximal effect
Procedure, shortened: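 Using 15 concentrations per compound in triplicate, cAMP production was monitored in TSHR-HEK293 cells after 30 min compound incubation at RT; HTRF reagents followed, with fluorescence intensity recorded after 1 h.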
On the % scale 0 is the no-effect control and ±100 the full control effect.

Sequence of Thyrotropin receptor (Homo sapiens) (P16473 whole entry, looked up): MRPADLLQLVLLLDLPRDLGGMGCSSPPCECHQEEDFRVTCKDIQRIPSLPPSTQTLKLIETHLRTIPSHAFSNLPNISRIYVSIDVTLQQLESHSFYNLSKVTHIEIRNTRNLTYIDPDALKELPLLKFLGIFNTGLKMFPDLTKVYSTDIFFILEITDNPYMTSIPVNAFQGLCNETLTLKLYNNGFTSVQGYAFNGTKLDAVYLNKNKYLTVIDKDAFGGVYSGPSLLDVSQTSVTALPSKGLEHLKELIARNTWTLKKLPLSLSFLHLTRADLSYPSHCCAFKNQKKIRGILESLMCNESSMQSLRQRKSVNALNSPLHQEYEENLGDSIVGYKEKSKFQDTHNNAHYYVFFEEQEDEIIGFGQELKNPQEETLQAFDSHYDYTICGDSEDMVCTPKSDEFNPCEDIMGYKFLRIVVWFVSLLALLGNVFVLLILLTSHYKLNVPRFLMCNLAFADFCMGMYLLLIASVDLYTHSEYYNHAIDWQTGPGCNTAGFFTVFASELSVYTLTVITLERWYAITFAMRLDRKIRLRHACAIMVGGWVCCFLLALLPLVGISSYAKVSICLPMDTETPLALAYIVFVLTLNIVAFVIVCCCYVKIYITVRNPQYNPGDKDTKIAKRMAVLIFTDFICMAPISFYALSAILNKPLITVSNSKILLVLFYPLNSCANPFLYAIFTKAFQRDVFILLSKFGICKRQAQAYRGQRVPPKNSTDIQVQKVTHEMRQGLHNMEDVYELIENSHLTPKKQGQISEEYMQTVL

Cc1ccc(O)c([N+](=O)[O-])c1
inactive: outcome [1] | Potency [2] | Potency [3] | outcome [4] | outcome [5] | outcome [6] | activity change, positive = activation [7] -16.2%

C=C(C)C(=O)OCCOC1CC2CC1C1C=CCC21 (stereo not drawn)
inactive: outcome [1] | Potency [2] | Potency [3] | outcome [4] | outcome [8] | outcome [5] | outcome [6] | outcome [9]

C/C=C(\C)C(=O)OC/C=C(\C)CCC=C(C)C
inactive: outcome [1] | Potency [2] | Potency [3] | outcome [4] | outcome [8] | outcome [5] | outcome [6] | outcome [9] | activity change, positive = activation [7] 10.5%

CCOC(=O)CC(C(C)=O)C(C)=O
inactive: outcome [1] | Potency [10] | outcome [4] | outcome [8]

BrCCOc1ccccc1
inactive: outcome [1] | Potency [2] | Potency [3] | outcome [4] | outcome [8] | outcome [6] | outcome [9]

CCCC(=O)OC
inactive: outcome [1] | Potency [10] | outcome [4] | outcome [8] | outcome [5]

Cc1cc(C)c(C)c(C)c1
inactive: outcome [1] | Potency [2] | Potency [3] | outcome [4] | outcome [8] | outcome [5] | outcome [6] | outcome [9] | activity change, positive = activation [7] 5.28%

COC(=O)C(c1ccccc1Cl)N1CCc2sccc2C1 (stereo not drawn)
active: Potency [10] 16.8 µM
inactive: outcome [1] | Potency [3] | outcome [4] | outcome [8] | outcome [5] | outcome [6] | outcome [9] | activity change, positive = activation [7] -2.43% [at 42.5 µM]

CSC(=O)c1cccc2nnsc12
inactive: outcome [1] | Potency [10] | outcome [4] | outcome [8] | outcome [5] | outcome [6]

O=C(O)Cc1ccccc1Oc1ccc(Cl)cc1Cl
inactive: outcome [1] | Potency [10] | outcome [4] | outcome [8] | outcome [5] | outcome [6]

C=CCN(CC=C)CC=C
inactive: outcome [1] | Potency [10] | outcome [4] | outcome [8] | outcome [5] | outcome [6]

CCCCCCCCCCCCCCCCN(C)C
inactive: viability change, negative = cytotoxic [1] 6.95% [at 8.39 µM] | activation [10] -17.9% [at 8.39 µM] | activity change, negative = cytotoxicity [4] -5.55% [at 6.97 µM] | activation (H2AX phosphorylation) [8] 1.56% [at 14 µM] | activation [5] -0.212% [at 7.01 µM] | activity change, negative = cytotoxicity [6] -3.36% [at 14 µM]

CC(=O)OC/C=C(/C)CCC=C(C)C
inactive: outcome [1] | Potency [10] | outcome [4] | outcome [8] | outcome [5] | outcome [6]

CCCCN=C(N)N=C(N)N
inactive: outcome [1] | Potency [10] | outcome [4] | outcome [8] | outcome [5] | outcome [6]

Cc1cc(C)c(N)c(Cl)c1
inactive: outcome [1] | Potency [10] | outcome [4] | outcome [8] | outcome [5] | outcome [6]

CC(C)(C)c1ccc(C(=O)CCCCl)cc1
inactive: outcome [1] | Potency [10] | outcome [4] | outcome [8] | outcome [5] | outcome [6]

Cc1ccc(Br)cc1
inactive: outcome [1] | Potency [10] | outcome [4] | outcome [8] | outcome [5] | outcome [6]

CCc1ccc(CC)cc1
inactive: outcome [1] | Potency [10] | outcome [4] | outcome [8] | outcome [5] | outcome [6]

O=Cc1ccc(C(=O)O)cc1
inactive: outcome [1] | Potency [10] | outcome [4] | outcome [8] | outcome [5] | outcome [6]

COC(=O)c1ccc(NC(C)=O)cc1OC
inactive: outcome [1] | Potency [10] | outcome [4] | outcome [8] | outcome [5] | outcome [6]

Cc1cc(N)no1
inactive: outcome [1] | Potency [10] | outcome [4] | outcome [8] | outcome [5] | outcome [6]

CCN1CCN(C(=O)N[C@@H](C(=O)N[C@@H]2C(=O)N3C(C(=O)O)=C(CSc4nnnn4C)CS[C@H]23)c2ccc(O)cc2)C(=O)C1=O
inactive: outcome [1] | Potency [10] | outcome [4] | outcome [8] | outcome [5] | outcome [6]

CCNC(=O)C(C)OC(=O)Nc1ccccc1 (stereo not drawn)
inactive: outcome [1] | Potency [10] | outcome [4] | outcome [8] | outcome [5] | outcome [6]

COCc1nnc(-c2ccc[n+]([O-])c2)n1-c1c(Cl)c(Cl)cc2[nH]c(=O)c(=O)[nH]c12
inactive: outcome [1] | Potency [10] | outcome [4] | outcome [8] | outcome [5] | outcome [6]

O=C(CCBr)N1CCN(C(=O)CCBr)CC1
inactive: outcome [1] | Potency [10] | outcome [4] | outcome [8] | outcome [5] | outcome [6]

CCCCCC(=O)CC
inactive: outcome [1] | Potency [10] | outcome [4] | outcome [8] | outcome [5] | outcome [6]

NCC1CCC(C(=O)Oc2ccc(CCC(=O)O)cc2)CC1 (stereo not drawn)
inactive: outcome [1] | Potency [10] | outcome [4] | outcome [8] | outcome [5] | outcome [6]

C/C=C/C(=O)CCCC
inactive: outcome [1] | Potency [10] | outcome [4] | outcome [8] | outcome [5] | outcome [6]
